The entries come from a sample that favours hits as a whole.
TDP1 cell CPT: DT40-hTDP1 cell growth loss with CPT | chicken DT40 Tdp1-/-;hTDP1 cells + 20 nM CPT, ATP luminescence, 48 h | Potency, µM (doses to about 46.2 µM), for inactives: top-dose activity change, negative = growth inhibition, actives largely listed as inhibitors | actives 12% (n = 420,000); further: potency means the concentration at half of the fitted maximal effect; nearly all actives have a fitted effect of over 55% in size
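Chicken DT40 Tdp1-/- cells stably complemented with human TDP1 were seeded at 400 cells/well in medium containing 20 nM camptothecin, exposed to pin-transferred compounds, and grown at 37 °C for at least 48 hr. Viability was read as ATP luminescence.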
12-LOX inh: ALOX12 (human) lipoxygenase inhibition; P18054; purified 12hLO, xylenol orange hydroperoxide absorbance; Potency, µM (series often up to 108 µM), for inactives: at the top dose activity change, negative = inhibition, usual class: inhibitors; actives 1.1% (n = 580,000); AID 1671190; further: potency means the concentration at half of the fitted maximal effect
Target sequence (P18054 whole entry, looked up): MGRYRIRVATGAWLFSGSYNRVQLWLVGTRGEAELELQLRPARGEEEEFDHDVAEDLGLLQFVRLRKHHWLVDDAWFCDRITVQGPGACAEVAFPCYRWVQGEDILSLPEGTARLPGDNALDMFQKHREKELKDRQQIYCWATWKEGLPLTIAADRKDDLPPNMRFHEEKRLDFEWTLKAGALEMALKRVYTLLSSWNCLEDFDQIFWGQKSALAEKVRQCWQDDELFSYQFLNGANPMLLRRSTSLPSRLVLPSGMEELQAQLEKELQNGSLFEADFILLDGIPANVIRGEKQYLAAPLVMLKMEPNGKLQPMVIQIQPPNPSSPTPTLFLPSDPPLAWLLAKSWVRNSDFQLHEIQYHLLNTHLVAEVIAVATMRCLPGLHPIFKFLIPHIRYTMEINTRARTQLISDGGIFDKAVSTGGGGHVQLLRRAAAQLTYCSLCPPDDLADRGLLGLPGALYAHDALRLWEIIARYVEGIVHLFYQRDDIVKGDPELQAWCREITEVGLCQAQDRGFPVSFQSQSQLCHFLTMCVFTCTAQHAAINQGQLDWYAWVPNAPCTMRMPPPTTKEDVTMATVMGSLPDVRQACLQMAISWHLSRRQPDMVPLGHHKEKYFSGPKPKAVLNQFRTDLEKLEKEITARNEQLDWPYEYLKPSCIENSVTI
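Hydroperoxide product was detected by ferrous iron/xylenol orange as the 573 to 405 nm absorbance ratio. Arachidonic acid at 40 uM (final) was turned over for 30 min at room temperature by 150 nM human 12hLO, pH 7.0 Hepes buffer, after 15 min compound preincubation.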
DT40 TDP1 no CPT: qHTS for Inhibitors of human tyrosyl-DNA phosphodiesterase 1 (TDP1): qHTS in cells in absence of CPT; DT40 Tdp1-/- hTDP1 cells, no CPT, ATP luminescence, 48 h; Potency, µM (titrated, usually from 46.2 µM), for inactives: top-dose activity change, negative = growth inhibition, most hits filed as inhibitors; actives 15% (n = 420,000); further: potency means the concentration at half of the fitted maximal effect; nearly all actives have a fitted effect of over 55% in size
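Stably hTDP1-transfected Tdp1-null chicken DT40 cells were treated with library compounds minus camptothecin and grown for at least 48 hr at 37 °C, after which cellular ATP was quantified by luminescence.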
HT1080 IDH1KD tx: toxicity to HT-1080 IDH1 knockdown cells (counter line). Potency, µM (doses to about 46.1 µM), for the others: at the highest dose activity, negative = toxicity, most hits filed as cytotoxic. AID 686971. actives 2% (n = 360,000). HT-1080 IDH1 knockdown viability, ATP luminescence, 48 h;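 further: potency means the concentration at half of the fitted maximal effect; 0% = DMSO wells and -100% = cell-free medium wells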
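Luminescent ATP read-out (CellTiter-Glo, 10 min at room temperature) after 48 h compound exposure at 37 °C gave viability of IDH1-knockdown HT-1080 cells. Activity was normalised to DMSO and cell-free wells, then fitted as concentration-response curves.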
HT1080-NT tox: kills 2HG-producing HT-1080-NT fibrosarcoma cells; Potency, µM (titrated, usually from 46.1 µM), without a hit: at the highest dose activity, negative = less viability, hits mostly cytotoxic; AID 686970; actives 1.6% (n = 360,000); HT-1080-NT fibrosarcoma viability, CellTiter-Glo ATP luminescence, 48 h;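 further: NT is the 2HG producing partner of a matched IDH1 knockdown line; potency means the concentration at half of the fitted maximal effect; 0% = DMSO-treated cells and -100% = media-only wells without cells; nearly all actives have a fitted effect of over 55% in size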
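Viability of the 2HG-overproducing fibrosarcoma line after 48 hours of compound exposure at 37 degrees C was determined by luminescence with CellTiter-Glo, and concentration-effect curves were then fitted and categorized.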
IL-1B inflam inh: inflammasome signaling inhibition, IL-1 beta readout; THP-1 LPS/ATP IL-1B secretion, AlphaLISA, 16 h; stronger effect = lower value; activity change, % at 57.5 µM; actives 4.7% (n = 360,000); in the data active means activity change below about -50%; inconclusive means mostly about -30% to -49%
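THP-1 cells pretreated 1 hr with compounds (up to 57.5 uM final), then stimulated with LPS (250 ng/mL final) plus ATP (1.25 mM final); secreted IL-1B measured by AlphaLISA after 16 hr, decreased signal indicating inhibition.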
* marks the source's active call; other numbers are inactive results; u = inconclusive; x = not tested or not shown; [ ] = another dose, or the depositor's remark. Unless noted, the call rests on the fitted dose curve; in most records, active means well fitted curve in the direction sought with a large enough effect; inconclusive means small, poorly fitted or top-dose-only effect, or another doubt; inactive means no such curve, though single readings can be large; an effect the other way counts as inactive or inconclusive. Unless noted, on the % scale 0 is the no-effect control and ±100 the full control effect.

SMILES | TDP1 cell CPT | 12-LOX inh | DT40 TDP1 no CPT | HT1080 IDH1KD tx | HT1080-NT tox | IL-1B inflam inh
COc1cc(CNC(=O)c2cnc3c(c2)N(C(=O)Cc2ccc(C(C)C)cc2)CCC3)cc(OC)c1 | x | 0% | x | x | x | x
O=C(CSCc1cccc(Cl)c1)N/N=C/c1ccc(OCC(=O)N2CCCCC2)cc1 | 16µM* | 10% | 16µM* | -25% | -27% | -74*
COc1ccc(NC(=O)c2cccc(NC(=O)c3ccccc3)c2)c(OC)c1 | -12% | 74% | u | -20% | -2% | -5
COc1cccc(S(=O)(=O)Nc2ccc3c(c2)[C@@H]2C[C@@H](CC(=O)NCc4ccc(Cl)cc4)O[C@@H](CO)[C@@H]2O3)c1 | 18µM* | -38% | 16µM* | 6.5µM* | 8.2µM* | 44
O=C(Nc1ccc(-c2nc3cccnc3s2)cc1)c1ccc(Br)o1 | 12µM* | -22% | 8.2µM* | -5% | 19% | 2
O=C(Cn1ccc(=O)[nH]c1=O)Nc1cccc2cccnc12 | x | 63% | x | x | x | x
COc1ccc(OC)c(NC(=O)CCN2CCN(c3ccccc3F)CC2)c1 | 29µM* | -13% | 13µM* | 7% | 2% | -21
Cc1cc(C)nc(-n2nc(C)cc2NC(=O)CN2CCc3ccccc3C2)n1 | 10µM* | 3%[57.4 µM] | 23µM* | 1.6µM* | u | 23
O=C(Nc1ccc(Cl)cc1C(F)(F)F)C(Sc1nnc(-c2cccs2)o1)c1ccccc1 (stereo not drawn) | u | -24% | 21µM* | 10µM* | u | -12
Cc1cccc(Cn2c(COc3ccc(Cl)cc3)nc3ccccc32)c1 | 23µM* | -11% | 16µM* | x | x | x
COc1ccc(CCn2c(-c3cc([N+](=O)[O-])cc([N+](=O)[O-])c3)nc3nc4ccccc4nc32)cc1OC | u | 1% | 23µM* | 11% | 3% | 10
CC(C)n1cnc2cc(NCc3nc4ccccc4n3C)ccc21 | -10% | 8% | -14% | -8% | -14% | -9
COc1ccc(CN2CCC3(Cc4ccccc4CNC3=O)C2)cn1 (stereo not drawn) | x | 10%[6.33 µM] | x | x | x | x
CCCN(CC1CCOC1)S(=O)(=O)c1cccc(C(F)(F)F)c1 (stereo not drawn) | x | 4% | x | x | x | x
CCCNC(=O)C1CCC(Cn2c(=O)c3sccc3n(Cc3ccccc3C)c2=O)CC1 (stereo not drawn) | -13% | 2% | -23% | x | x | x
Cc1oc(C(C)(C)C)cc1C(=O)N1CCN(C(c2ccccc2)c2ccccc2)CC1 | u | 144% | u | u | u | -68*
CCOC(=O)C1=C[C@@H](C(C)(C)C)N(S(=O)(=O)c2ccc(C)cc2)[C@H]1c1cccc(Cl)c1 | 15µM* | 2% | 13µM* | 18µM* | u | 34
CNC(=O)COc1ccc(NC(=O)CCn2nc(-c3ccc(C)cc3)c3ccccc3c2=O)cc1 | u | -22% | 21µM* | x | x | x
COc1cc2c(cc1OC)C(C)N(C(=O)c1ccccc1Br)CC2 (stereo not drawn) | x | 5% | x | x | x | x
CC1(C)Cc2c(C#N)c(N3CCN(C(=O)c4ccccc4)CC3)nc(-c3ccco3)c2CS1 | u | -37% | u | -2% | 1% | -29
Cc1ccccc1NC(=O)Cn1nnc(-c2ccc(N3CCOCC3)cc2)n1 | -17% | 0% | -13% | -20% | 0% | 15
Cn1cc(C#N)cc1C(=O)N1CCC2(CCC(=O)N(CCc3cnc[nH]3)C2)CC1 | x | 3% | x | x | x | x
O=C(Nc1ccccc1)Nc1cccc(C(F)(F)F)c1 | u | -5% | u | -1% | 0% | -27
CCOC1(OCC)C(c2ccc(Cl)cc2)C(C#N)(C#N)C1(OCC)OCC (stereo not drawn) | u | -25% | 18µM* | u | u | -57*
O=C(N/N=C\c1c(O)ccc2ccccc12)c1ccc(Cn2cccn2)o1 | 5.8µM* | -28% | 5.8µM* | u | u | 74
SMILES | TDP1 cell CPT | 12-LOX inh | DT40 TDP1 no CPT | HT1080 IDH1KD tx | HT1080-NT tox | IL-1B inflam inh
O=C(c1cccc(Cl)c1)N1CCC2CC1c1cc(-c3ccccc3)ccc12 (stereo not drawn) | u | u | u | -13% | -4% | 2
O=C(c1ccccc1F)N1CCC2(C1)C(=O)Nc1ccccc12 (stereo not drawn) | x | 1%[6.33 µM] | x | x | x | x
OC(CSc1ccccc1)CN1CCN(c2cccc(Cl)c2)CC1 (stereo not drawn) | u | u | 21µM* | 2% | -18% | -17
O=C1c2c(nc(COc3cccc(Cl)c3)n2Cc2ccccc2)NCCN1CCOc1ccccc1 | x | -8% | x | x | x | x
COc1ccc(Nc2cc(C)c3c(O)cccc3n2)cc1 | 21µM* | u | 10µM* | u | u | u
Cc1ccc(CC(=O)NCC(c2ccco2)N(C)C)cc1C (stereo not drawn) | 11% | -8% | 9% | 14% | -8% | 51
CC1CC2=C(NC(=S)NC2c2ccc(F)cc2)/C(=C/c2ccc(F)cc2)C1 (stereo not drawn) | u | 25µM* | u | u | 10µM* | -20
Cn1ccc2c(N3CCCCCC3)cc3c(c21)C1CCC3C1 (stereo not drawn) | 15µM* | u | 12µM* | -25% | -29% | 39
COc1cccc(OC)c1C(=O)Nc1ccc2c(c1)N(C(C)=O)CCC2 | -2% | -9% | -4% | x | x | x
O=C(NC(=S)NCc1ccccc1)c1cccc(Cl)c1 | -6% | 28µM* | u | 1% | 5% | -8
CCN1c2cc(C(=O)NCc3cccs3)ccc2C(=O)N2CCCCCC21 (stereo not drawn) | x | 25% | x | x | x | x
O=[N+]([O-])c1cc(S(=O)(=O)NCCN2CCOCC2)ccc1Sc1nnnn1-c1ccccc1 | 5.8µM* | 7% | 6.5µM* | u | u | -100*
CC(C)[C@H](NC(=O)OC(C)(C)C)c1cc(C(=O)NCCc2c[nH]c3ccccc23)c(N)s1 | 16µM* | -47% | 21µM* | -21% | -29% | -2
C=CCn1c2ccccc2c(=O)c2cc(C#CC3(O)CCCCC3)ccc21 | 16µM* | -8% | 18µM* | -27% | u | -57*
Cc1ccc(OCC(=O)NC2CC(C)(C)NC(C)(C)C2)c(C)c1 | -4% | -6% | 0% | -3% | -4% | -5
O=C(c1ccccc1F)N1CCn2c(nn(-c3ccc(C(F)(F)F)cc3)c2=O)C1 | x | 1%[6.33 µM] | x | x | x | x
CCN(CC)C(=O)C1=C(C)N(Cc2ccc(OC)cc2)C(=O)C(CC(=O)NCc2cccs2)C1 (stereo not drawn) | -18% | -53% | u | 0% | 5% | -14
NC(=O)c1ccc(CNC(=O)c2nccnc2N)cc1 | x | 3% | x | x | x | x
CC1(C)N=C(N)N=C(N)N1c1cccc(CC(=O)Nc2ccccc2)c1 | 9.2µM* | 8% | 2.6µM* | 3.3µM* | 9.2µM* | -11

Source: PubChem BioAssay (National Center for Advancing Translational Sciences (NCATS))
